In PubChem BioAssay AID1159580 (chemical genetic matrix, 2015):
Hit rate of the full screen: of about 5,500 compounds, about 2,000 (36%) were called active. Not shown: some 18% with an inconclusive outcome. No stated cut-off is given here; in the data, active means normalized growth mostly below about 0.91 (no sharp cut-off); inconclusive means no clear call, values can overlap the other calls; inactive means mostly above about 0.92. Some of the results follow.

Assay: chemical genetic growth profiling, strain panel (AID 1159580);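 further: tested at 20 µM; growth read once vehicle control cultures reached saturation at 30 °C; 1 = growth at the plate median or of vehicle wells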
Settings: growth OD

Measured: normalized growth

NC1=NCCN1CC(=O)O
inactive: S. cerevisiae deletion strains, locus YJR043C, strain POL32, stronger effect = lower value 0.98 | S. cerevisiae deletion strains, locus YJR066W, strain TOR1, stronger effect = lower value 0.989 | S. cerevisiae deletion strains, locus YKL009W, strain mrt4, stronger effect = lower value 0.968 | S. cerevisiae deletion strains, locus YKL068W, stronger effect = lower value 0.986 | S. cerevisiae deletion strains, locus YKL085W, strain MDH1 (second series), stronger effect = lower value 0.983 | S. cerevisiae deletion strains, locus YKL085W, strain MDH1, stronger effect = lower value 0.983 | S. cerevisiae deletion strains, locus YKL160W, strain elf1, stronger effect = lower value 1.04 | S. cerevisiae deletion strains, locus YKL190W, strain CNB1, stronger effect = lower value 0.978 | S. cerevisiae deletion strains, locus YKR001C, strain vps1, stronger effect = lower value 0.989 | S. cerevisiae deletion strains, locus YKR026C, strain gcn3, stronger effect = lower value 1.03 | S. cerevisiae deletion strains, locus YKR091W, strain srl3, stronger effect = lower value 1.01 | S. cerevisiae deletion strains, locus YLL001W, strain dnm1, stronger effect = lower value 0.984 | S. cerevisiae deletion strains, locus YLL026W, stronger effect = lower value 1.01 | S. cerevisiae deletion strains, locus YLL041C, strain sdh2, stronger effect = lower value 1.01 | S. cerevisiae deletion strains, locus YLR027C, strain aat2, stronger effect = lower value 1.02 | S. cerevisiae deletion strains, locus YLR039C, strain RIC1, stronger effect = lower value 0.964 | S. cerevisiae deletion strains, locus YLR058C, strain SHM2, stronger effect = lower value 0.975 | S. cerevisiae deletion strains, locus YLR102C, strain apc9, stronger effect = lower value 0.986 | S. cerevisiae deletion strains, locus YLR113W, strain HOG1, stronger effect = lower value 0.983 | S. cerevisiae deletion strains, locus YLR221C, strain rsa3, stronger effect = lower value 0.987 | S. cerevisiae deletion strains, locus YLR258W, strain gsy2, stronger effect = lower value 0.996 | S. cerevisiae deletion strains, locus YLR262C, strain YPT6 (second series), stronger effect = lower value 1.02 | S. cerevisiae deletion strains, locus YLR262C, strain YPT6, stronger effect = lower value 0.958 | S. cerevisiae deletion strains, locus YLR268W, strain sec22, stronger effect = lower value 0.99 | S. cerevisiae deletion strains, locus YLR320W, strain mms22, stronger effect = lower value 0.957 | S. cerevisiae deletion strains, locus YLR330W, strain CHS5, stronger effect = lower value 1 | S. cerevisiae deletion strains, locus YLR342W, strain FKS1 (second series), stronger effect = lower value 1.01 | S. cerevisiae deletion strains, locus YLR342W, strain FKS1, stronger effect = lower value 1.02 | S. cerevisiae deletion strains, locus YLR357W, strain rsc2, stronger effect = lower value 1.03 | S. cerevisiae deletion strains, locus YLR370C, strain arc18, stronger effect = lower value 1.01 | S. cerevisiae deletion strains, locus YLR371W, strain rom2, stronger effect = lower value 0.996 | S. cerevisiae deletion strains, locus YLR384C, strain iki3, stronger effect = lower value 1.01 | S. cerevisiae deletion strains, locus YLR418C, strain cdc73, stronger effect = lower value 0.995 | S. cerevisiae deletion strains, locus YML016C, strain PPZ1, stronger effect = lower value 0.986 | S. cerevisiae deletion strains, locus YML032C, strain rad52, stronger effect = lower value 0.994 | S. cerevisiae deletion strains, locus YML120C, strain ndi1, stronger effect = lower value 0.998 | S. cerevisiae deletion strains, locus YML124C, strain tub3, stronger effect = lower value 0.995 | S. cerevisiae deletion strains, locus YMR058W, strain fet3, stronger effect = lower value 1.02 | S. cerevisiae deletion strains, locus YMR078C, strain ctf18, stronger effect = lower value 0.994 | S. cerevisiae deletion strains, locus YMR125W, strain sto1, stronger effect = lower value 1.02 | S. cerevisiae deletion strains, locus YMR129W, stronger effect = lower value 1 | S. cerevisiae deletion strains, locus YMR205C, strain PFK2, stronger effect = lower value 1.02 | S. cerevisiae deletion strains, locus YMR223W, strain ubp8, stronger effect = lower value 0.992 | S. cerevisiae deletion strains, locus YMR231W, strain pep5, stronger effect = lower value 1.02 | S. cerevisiae deletion strains, locus YMR307W, strain GAS1, stronger effect = lower value 1.05 | S. cerevisiae deletion strains, locus YNL067W, strain RPL9B, stronger effect = lower value 0.966 | S. cerevisiae deletion strains, locus YNL071W, strain lat1, stronger effect = lower value 0.983 | S. cerevisiae deletion strains, locus YNL153C, strain GIM3, stronger effect = lower value 0.989 | S. cerevisiae deletion strains, locus YNL183C, strain NPR1, stronger effect = lower value 0.919 | S. cerevisiae deletion strains, locus YNL209W, strain ssb2, stronger effect = lower value 1.03 | S. cerevisiae deletion strains, locus YNL233W, strain BNI4, stronger effect = lower value 0.974 | S. cerevisiae deletion strains, locus YNL248C, strain rpa49, stronger effect = lower value 1.03 | S. cerevisiae deletion strains, locus YNL250W, strain rad50, stronger effect = lower value 0.973 | S. cerevisiae deletion strains, locus YNL271C, strain bni1, stronger effect = lower value 0.998 | S. cerevisiae deletion strains, locus YNL298W, strain CLA4, stronger effect = lower value 0.996 | S. cerevisiae deletion strains, locus YNL307C, strain MCK1, stronger effect = lower value 0.993 | S. cerevisiae deletion strains, locus YNL322C, strain KRE1 (second series), stronger effect = lower value 1.02 | S. cerevisiae deletion strains, locus YNR049C, strain mso1, stronger effect = lower value 1.01 | S. cerevisiae deletion strains, locus YNR052C, strain pop2, stronger effect = lower value 0.998 | S. cerevisiae deletion strains, locus YOL006C, strain TOP1, stronger effect = lower value 0.944 | S. cerevisiae deletion strains, locus YOL012C, strain htz1 0.788 | S. cerevisiae deletion strains, locus YOL147C, strain pex11, stronger effect = lower value 0.995 | S. cerevisiae deletion strains, locus YOR001W, strain rrp6, stronger effect = lower value 0.966 | S. cerevisiae deletion strains, locus YOR061W, strain CKA2, stronger effect = lower value 0.958 | S. cerevisiae deletion strains, locus YOR069W, strain VPS5, stronger effect = lower value 0.995 | S. cerevisiae deletion strains, locus YOR070C, strain gyp1, stronger effect = lower value 1.02 | S. cerevisiae deletion strains, locus YOR080W, strain dia2, stronger effect = lower value 1.03 | S. cerevisiae deletion strains, locus YOR083W, strain WHI5, stronger effect = lower value 0.959 | S. cerevisiae deletion strains, locus YOR106W, strain vam3, stronger effect = lower value 1.03 | S. cerevisiae deletion strains, locus YOR136W, strain idh2, stronger effect = lower value 0.986 | S. cerevisiae deletion strains, locus YOR144C, strain elg1, stronger effect = lower value 0.992 | S. cerevisiae deletion strains, locus YOR184W, strain ser1, stronger effect = lower value 1.01 | S. cerevisiae deletion strains, locus YOR231W, strain MKK1, stronger effect = lower value 0.966 | S. cerevisiae deletion strains, locus YOR265W, strain rbl2, stronger effect = lower value 0.994 | S. cerevisiae deletion strains, locus YOR270C, strain vph1, stronger effect = lower value 0.924 | S. cerevisiae deletion strains, locus YOR290C, strain snf2, stronger effect = lower value 1.01 | S. cerevisiae deletion strains, locus YOR316C, strain cot1, stronger effect = lower value 0.989 | S. cerevisiae deletion strains, locus YPL051W, strain arl3, stronger effect = lower value 0.997 | S. cerevisiae deletion strains, locus YPL055C, strain LGE1, stronger effect = lower value 0.918 | S. cerevisiae deletion strains, locus YPL078C, strain atp4, stronger effect = lower value 1.03 | S. cerevisiae deletion strains, locus YPL106C, strain sse1, stronger effect = lower value 1.01 | S. cerevisiae deletion strains, locus YPL240C, strain hsp82, stronger effect = lower value 1.01 | S. cerevisiae deletion strains, locus YPL256C, strain CLN2, stronger effect = lower value 0.953 | S. cerevisiae deletion strains, locus YPR119W, strain clb2, stronger effect = lower value 0.983 | S. cerevisiae deletion strains, locus YPR141C, strain kar3, stronger effect = lower value 0.988 | S. cerevisiae deletion strains, locus YPR163C, strain tif3, stronger effect = lower value 0.986 | S. cerevisiae deletion strains, locus YPR167C, strain met16, stronger effect = lower value 0.993 | S. cerevisiae deletion strains, strain wtn01, stronger effect = lower value 0.995 | S. cerevisiae strains, strain wild type, stronger effect = lower value 0.982
